PubChem BioAssay (NCATS)
Where “and” joins values, the source holds several entries; their conditions need not be identical. Equal values may be shown once. Records with an inconclusive call do not appear. A number with no mark means an inactive call. Calls of active or inactive are those of the source. The call rests on the fitted dose curve; in most records, active means well fitted curve in the direction sought with a large enough effect; inconclusive means small, poorly fitted or top-dose-only effect, or another doubt; inactive means no such curve, though single readings can be large; an effect the other way counts as inactive or inconclusive.

What was measured:
[1] = target: Cellular tumor antigen p53 (Homo sapiens) (UniProt P04637); assay: Primary qHTS for small molecule compounds that upregulate eGFP-tagged delta133p53alpha (in N-terminal) cells. (AID 2060322); conditions: NCI-H358 eGFP-delta133p53alpha fluorescence, 24 h; activation: hits give high values; further: nearly all actives have a fitted effect of over 75% in size;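 on activation: series mostly up to about 56 µM; 0% = DMSO vehicle and 100% = reference activator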
Method in brief: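 NCI-H358 cells pre-induced 24 h with 10 ng/ml doxycycline to express N-terminal eGFP-delta133p53alpha, then dosed 24 h at 37C without doxycycline; fixed, Hoechst-stained, GFP intensity by laser scanning cytometry, normalized to DMSO (0%) and 57.5 uM 5-azacytidine (100%).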

[2] = BET inhibitor-based combinations targeting novel dependencies in MECOM-rearranged (r) AML: SET-2 cell line (AID 2202231); conditions: SET-2 AML cells viability, CellTiter-Glo luminescence, 48 h; viability: hits give low values, concentration not given here; further: nearly all actives have a fitted effect of over 35% in size;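 on viability: plate controls were DMSO treated cells for no effect and wells without cells for full effect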
Method in brief: (§1)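 AML cell lines seeded at 500 cells/well, treated with 11-point dose curves for 48 h. Viability by CellTiter-Glo luminescence, normalised to DMSO and empty wells; activity expressed as AUC and per-cell-line Z-transformed AUC.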

[3] = BET inhibitor-based combinations targeting novel dependencies in MECOM-rearranged (r) AML: OCI-AML3 cell line (AID 2202232); conditions: Potency: OCI-AML3 viability; further: nearly all actives have a fitted effect of over 35% in size
Method in brief: as §1

[4] = BET inhibitor-based combinations targeting novel dependencies in MECOM-rearranged (r) AML: MV-4-11 cell line (AID 2202233); further: nearly all actives have a fitted effect of over 45% in size
Method in brief: (§2)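 Cells at 500/well were exposed for 48 hr to MIPE v5.0 drugs as 11-point dose curves. Viability was read by CellTiter-Glo luminescence and normalized to DMSO and empty-well controls. Activity was expressed as AUC and per-cell-line Z-AUC.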

[5] = BET inhibitor-based combinations targeting novel dependencies in MECOM-rearranged (r) AML: HNT-34 cell line (AID 2202234); further: nearly all actives have a fitted effect of over 35% in size
Method in brief: as §2

[6] = BET inhibitor-based combinations targeting novel dependencies in MECOM-rearranged (r) AML: UCSD-AML1 cell line (AID 2202235); further: nearly all actives have a fitted effect of over 40% in size
Method in brief: as §2

[7] = BET inhibitor-based combinations targeting novel dependencies in MECOM-rearranged (r) AML: AML-191 cell line (AID 2202236; further: nearly all actives have a fitted effect of over 35% in size)
Method in brief: as §1

[8] = BET inhibitor-based combinations targeting novel dependencies in MECOM-rearranged (r) AML: AML-194 cell line (AID 2202237; further: nearly all actives have a fitted effect of over 40% in size)
Method in brief: as §1
Potency means the concentration at half of the fitted maximal effect.

Cellular tumor antigen p53 (Homo sapiens), sequence (P04637 whole entry, looked up): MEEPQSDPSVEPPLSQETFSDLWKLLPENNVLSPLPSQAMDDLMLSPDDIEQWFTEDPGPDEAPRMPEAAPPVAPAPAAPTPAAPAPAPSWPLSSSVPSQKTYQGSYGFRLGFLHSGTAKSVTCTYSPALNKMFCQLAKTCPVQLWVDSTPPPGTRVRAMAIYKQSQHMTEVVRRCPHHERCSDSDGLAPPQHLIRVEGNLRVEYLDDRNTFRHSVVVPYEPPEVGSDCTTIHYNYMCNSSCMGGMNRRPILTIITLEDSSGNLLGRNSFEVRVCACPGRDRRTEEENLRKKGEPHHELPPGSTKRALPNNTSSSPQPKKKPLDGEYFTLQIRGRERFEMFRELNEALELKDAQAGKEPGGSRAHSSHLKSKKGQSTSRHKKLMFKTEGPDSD

| Compound | activation [1] | viability [2] [%] | Potency [3] | Potency [4] | Potency [5] | Potency [6] | Potency [7] | Potency [8] | Potency [2] | Potency [1] |
| --- | --- | --- | --- | --- | --- | --- | --- | --- | --- | --- |
| OC[C@H]1OC(O)C[C@@H](O)[C@H]1O (stereo partly drawn) | 27.8% | 110 | inactive | inactive | inactive | inactive | inactive | inactive | – | – |
| O=c1[nH]nc(Sc2ncc([N+](=O)[O-])s2)n1-c1ccc2c(c1)OCCO2 | -12.9% | – | 2.95 µM (active) | 1.86 µM (active) | 3.32 µM (active) | 9.34 µM (active) | 3.32 µM (active) | 7.42 µM (active) | 7.42 µM (active) | – |
| CN(C)c1ccc2nc3ccc(=[N+](C)C)cc-3sc2c1 | – | – | 5.25 µM (active) | 2.63 µM (active) | 7.42 µM (active) | 9.34 µM (active) | 2.95 µM (active) | 4.68 µM (active) | 5.9 µM (active) | 17.4 µM (active) |
| CC(C)C[C@H](NC(=O)CNC(=O)c1cc(Cl)ccc1Cl)B(O)O | – | – | 0.118 µM (active) | 0.148 µM (active) | 0.132 µM (active) | 0.166 µM (active) | 0.166 µM (active) | 0.332 µM (active) | 0.105 µM (active) | 17.2 µM (active) |
| Cc1cc(=O)oc2cc(O)ccc12 | -17.5% and -1.39% | 111 | inactive | inactive | inactive | inactive | inactive | inactive | – | – |
| CC(C)(C#N)c1cc(Cn2cncn2)cc(C(C)(C)C#N)c1 | 2.42% | 107 | inactive | inactive | inactive | inactive | inactive | inactive | – | – |
| N=c1ccn2c(n1)O[C@H]1[C@@H](O)[C@@H](CO)O[C@H]12 | 18.1% | – | 5.25 µM (active) | 1.32 µM (active) | 0.235 µM (active) | 0.0833 µM (active) | 0.235 µM (active) | 0.118 µM (active) | 1.05 µM (active) | – |
| C[Se]CCC(N)C(=O)O (stereo not drawn) | -7.89% | 105 | inactive | inactive | inactive | inactive | inactive | inactive | – | – |
| Oc1c(Cl)cc(Cl)c2cccnc12 | 16.4% and -7.96% | – | 16.6 µM (active) | 11.8 µM (active) | 4.17 µM (active) | 5.25 µM (active) | 8.33 µM (active) | 8.33 µM (active) | 8.33 µM (active) | – |
| CCN1CCN(CC(=O)Nc2ccc(-c3cccc4c(=O)cc(N5CCOCC5)oc34)c3sc4ccccc4c23)CC1 | -18.4% | – | 2.57 µM (active) | 1.44 µM (active) | 5.74 µM (active) | 2.57 µM (active) | 5.74 µM (active) | 3.23 µM (active) | 8.11 µM (active) | – |
| CC(C(=O)O)c1ccc(-c2ccccc2)c(F)c1 (stereo not drawn) | 3.78% | 111 | inactive | inactive | inactive | inactive | inactive | inactive | – | – |
